95 molecules from PubChem BioAssay AID1626 (SRMLSC, 2009) can be followed below.

A word on the inhibition: it is the relative decrease from the control value, in per cent.

Values joined by “and” are separate entries in the source; they are usually repeats but may differ in a detail not shown here. Equal values may be shown once. Among all 220,000 compounds or so, about 2,000 (0.91%) were called active. Inconclusive results (about 2%) are left out. The list is a sample of the results. Measured potencies and affinities stand elsewhere. A number with no mark means an inactive call. No stated cut-off is given here; in the data, inconclusive means inhibition above about 80% without an active follow-up result; inactive means below that; test concentration not stated here.

The assay can be described thus: M. tuberculosis H37Rv growth inhibitors, H37Rv strain (AID 1626).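 Further: bacteria incubated seven days before Alamar blue readout; 0% = bacteria only wells and 100% = bacteria with antibiotic wells.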 The following applies: stronger effect = higher value, concentration not given here.
On to `N#Cc1cnn2c1nc(N1CCOCC1)c1ccccc12`, for which the inhibition was 3.61%.
In the case of `O=C(O)c1ccc(/C=N/NC(=O)c2ccc(NS(=O)(=O)c3cccs3)cc2)cc1` it was 7.29%.
In the case of `CN(C)CCNC(=S)Nc1ccc(Cl)cc1Cl` it was 3.74%; in that of `CC(=O)/C(=C/N(C)C)C(=O)Nc1ccc(Cl)cc1Cl`, 5.27%; in that of `Cc1cc(=O)n2nc(N3CCC(C(=O)N4CCN(C)CC4)CC3)sc2n1`, -6.22%.
In the case of `CCN(CC)S(=O)(=O)c1ccc(C)c(NC(=O)Cn2cnc3cc([N+](=O)[O-])ccc3c2=O)c1` it was -5.31%; in that of `O=C(CSc1nnc(-c2ccccc2)o1)N1CCc2ccccc2C1`, 0.6%; in that of `COc1ccc(-c2nnc(SCC(=O)N3CCc4ccccc4C3)o2)cc1`, 55.5%.
Regarding `COc1cccc(CNc2ccc(F)c(Cl)c2)c1OC`, the inhibition was 9.35%.
With `COc1ccc(NC(=O)C(OC)c2ccccc2)cc1Cl` (stereo not given) the figure was 4.82%; with `O=C(/C=C/c1ccc(Cl)cc1)NCc1ccco1`, -3.37%.
In the case of `CCn1c(SCC(=O)Nc2ccc(C)cc2)nc2nc3c(cc2c1=O)COC(C)(C)C3` it was 11.8%; in that of `Nc1o[nH]c(=O)c1Cc1ccccc1`, -2.12%.
In the case of `CCOC(=O)c1sc(NC(=O)CCN2C(=O)c3ccccc3C2=O)c(C(=O)OCC)c1C`, the inhibition was -2.12%.
In the case of `CCOC(=O)c1sc(NC(=O)CNCc2cccnc2)c(C(=O)OCC)c1C` it was 0.97%; in that of `CC1CCN(CC(=O)NCc2ccco2)CC1`, -7.7%; in that of `COC(=O)c1sccc1NC(=O)COc1cccc(C)c1`, 0.14%.
In the case of `Cc1cc(CSc2ccccc2)ccc1NC(=O)c1ccc(CN2CCOCC2)cc1` it was 7.66%; in that of `NC(=O)c1ccc(NC(=O)c2ccc(CN3CCOCC3)cc2)cc1`, -7.24%; in that of `O=C(Nc1ccc(CN2CCOCC2)cc1)c1ccc(-c2cccc(Cl)c2)o1`, 8.55%.
With `O=C(NC(=S)Nc1ccc(CN2CCOCC2)cc1)c1ccc(-c2ccc(Br)cc2)o1` the figure was 42.5%; with `CC(OC(=O)c1ccccc1Oc1ccccc1)C(=O)NC1CC1` (stereo not given), 4.72%; with `O=S(=O)(Nc1nc2ccccc2nc1-[n+]1ccccc1)c1ccc(Cl)cc1`, -0.65%.
Take `Nc1cc2c3c(cccc3c1)C(=O)N(CCN1CCCC1)C2=O`: the inhibition was 18.6%.
In the case of `O=C1c2cccc3cc([N+](=O)[O-])cc(c23)C(=O)N1c1ccccc1O` it was 6.45%; in that of `Cc1nn(-c2ccccc2)c(Cl)c1C(=O)NCC(=O)O`, 4.16%; in that of `Fc1cccc(-n2ncc(-c3nnnn3-c3ccccc3)c2C(F)(F)F)c1`, -6.57%.
In the case of `O=[N+]([O-])c1c(NCCCO)cc(Sc2ccc(Cl)cc2)c2nonc12` it was 53.5%.
In the case of `CC(=O)OCCCNc1cc(Sc2ccc(C)cc2)c2nonc2c1[N+](=O)[O-]` it was 13.8%; in that of `CC(=O)OCCCNc1cc(Sc2ccc(Cl)cc2)c2nonc2c1[N+](=O)[O-]`, 8.58%.
As for `CC(=O)OCCNc1cc(Sc2nc3ccccc3[nH]2)c2nonc2c1[N+](=O)[O-]`, the inhibition is -3.19%.
Regarding `O=[N+]([O-])c1c(NCCCO)cc(SCc2ccco2)c2nonc12`, the inhibition was 74.7%.
With `CCC(=O)OCCNc1cc(Sc2nc3ccccc3[nH]2)c2nonc2c1[N+](=O)[O-]` the figure was 42.4%; with `O=[N+]([O-])c1c(NCc2ccco2)ccc2nonc12`, -3.46%; with `N/C(=N\OC(=O)COc1ccccc1Cl)c1ccc(Cl)cc1`, 7.15%.
In the case of `COc1cc2c(cc1OC)CN(C(=O)CSc1nc(N)c(C#N)cc1C#N)CC2` it was -0.19%; in that of `CCN(CC)CCN(C(=O)c1ccc(Br)s1)c1nc2cc3c(cc2s1)OCO3`, 4.27%.
With `CCCCNC(=O)CCCCC(=O)N/N=C/c1ccccc1Cl` the figure was -1.94%; with `COc1ccc(O)c(C2=Nc3ccccc3N=C(c3ccco3)C2)c1`, 6.13%; with `COc1ccc(NC(=O)NC2CCCCC2C)cc1` (stereo not given), 0.36%.
Take `COc1ccc(C2(C(=O)N3CCCC3)CCOCC2)cc1OC`: the inhibition was -12.9%.
In the case of `COc1cc(OC)c2c(-c3ccccc3)cc(=O)oc2c1C(CC(=O)N1CCOCC1)c1ccc2c(c1)OCO2` (stereo not given) it was 0.96%; in that of `CCN(CC)C(=O)CC(c1ccc2c(c1)OCO2)c1c(OC)cc(OC)c2c(-c3ccccc3)cc(=O)oc12` (stereo not given), -2.83%; in that of `COc1cc(OC)c2c(-c3ccccc3)cc(=O)oc2c1C(CCN1CCCC1)c1ccc2c(c1)OCO2` (stereo not given), 77%.
In the case of `COc1cc(OC)c2ccc(=O)oc2c1C(CCN1CCCC(C)C1)c1ccc2c(c1)OCO2` (stereo not given) it was -5.64%.
With `COc1cc(OC)c2c(-c3ccccc3)cc(=O)oc2c1C(CC(=O)N1CCCC1)c1ccc2c(c1)OCO2` (stereo not given) the figure was 0.92%.
For `CCN(CC)CCC(c1ccc(N(C)C)cc1)c1c(OC)cc(OC)c2c(-c3ccccc3)cc(=O)oc12` (stereo not given), the inhibition was 14.1%.
With `CCN(CC(=O)NCc1ccc(F)cc1)CC(=O)Nc1ccccc1-c1ccccc1` the figure was -6.65%; with `C=CCN1C(=O)C(CC(=O)Nc2ccccc2F)S/C1=N\c1nccs1` (stereo not given), 6.25%; with `CCCNC(=O)C(=O)NCCC1=CCCCC1`, -4.88%.
With `COc1cccc(OC)c1C(=O)Nc1c(C)n(C)n(-c2ccccc2)c1=O`, the inhibition was 0.17%.
In the case of `O=C(COc1ccc(Br)cc1CO)Nc1ccc(F)cc1` it was 9.43%; in that of `CCCCN(C)C(=O)C(Cc1ccccc1)NS(=O)(=O)c1ccc2c(c1)CCC(=O)N2` (stereo not given), -4.66%; in that of `CNC(=S)N(Cc1ccco1)Cc1cc2cc(OC)ccc2[nH]c1=O`, -3.07%.
Regarding `CCCCCCNC(=O)N1C/C=C\C(c2ccc(OC)cc2)N(Cc2ccc(F)cc2)C(=O)C1` (stereo not given), the inhibition is -0.25%.
In the case of `C[n+]1c2n(c3ccccc31)N=C(c1ccc(-c3ccccc3)cc1)CS2` it was 5.47%; in that of `C[n+]1c2n(c3ccccc31)N=C(c1ccccc1)CS2`, -4.82% and 0%.
For the molecule `O=C(N/N=C/c1ccc2c(c1)OCO2)c1ccc(COc2cccc3cccnc23)cc1`, the inhibition is 0.48%.
In the case of `COCC(=O)NNC(=S)Nc1cccc(C)c1C` it was 9.36%; in that of `COC(=O)c1ccc(C(=O)OC)c(NC(=S)N2CCOCC2)c1`, 5.12%; in that of `CCN(CC)C(=O)CSc1nnc2nnc3cc(C)ccc3n12`, 65.9%.
In the case of `CCN(CC)C(=O)CSc1nnc2nnc3cc(OC)ccc3n12` it was 44%; in that of `CCOc1ccc(-c2onc(C(F)(F)F)c2-c2cscn2)c(O)c1`, 6.75%; in that of `COc1cc(/C=C/C(=O)O)cc(S(=O)(=O)Nc2ccccc2Oc2ccccc2)c1OC`, -0.26%.
As for `CSc1sc(C(=O)N2CCCCC2)c(-c2cccs2)c1C#N`, the inhibition is -3.75%.
In the case of `Cn1c2c(c(=O)n(C)c1=O)C(C(F)(F)F)(C(F)(F)F)N=C(c1ccccc1Cl)N2` it was -9.88%.
With `COc1ccc(C2=NC(C(F)(F)F)(C(F)(F)F)c3c(n(C)c(=O)n(C)c3=O)N2)cc1` the figure was -0.04%.
For the molecule `CCOC(=O)c1c(CN2CCC(C)CC2)n(C)c2cc(Br)c(OC)cc12`, the inhibition was 11.6%.
Regarding `COc1ccccc1NS(=O)(=O)c1cc(C)ccc1C`, the inhibition is -7.48%.
With `CC(NC(=O)c1ccccc1F)c1nnc(SCc2nc3ccccc3c(=O)[nH]2)n1C` (stereo not given) the figure was -3.02%; with `Cc1c(-c2ccccc2)sc2nc[nH]c(=S)c12`, 89.6%.
With `O=c1[nH]cnc2sc(-c3ccccc3)cc12` the figure was 40%.
With `CNc1ncnc2sc(-c3ccccc3)cc12` the figure was -0.065%; with `Cc1sc2nc(Cc3ccccc3)[nH]c(=O)c2c1-c1ccccc1`, -4.69%.
In the case of `c1ccc2c(c1)NC1(CCCCCC1)n1c-2nc2ccccc21`, the inhibition was -3.46%.
`COc1ccc(CCn2c(-c3ccc(Cl)cc3)n[nH]c2=S)cc1OC`: the inhibition is 1.97%.
In the case of `COc1ccc(C(=O)NCCc2nnc3ccc(SCC(=O)Nc4cc(C)on4)nn23)cc1` it was 14.5%; in that of `COc1ccc(C(CC(=O)Nc2nccs2)n2cccc2)cc1` (stereo not given), -4.49%; in that of `CCOC(=O)c1nnn(-c2ccc([N+](=O)[O-])cc2[N+](=O)[O-])c1C`, -6.3%.
With `O=[N+]([O-])c1ccc(-n2nnnc2-c2ccccc2)cc1` the figure was 1.98%; with `Cc1ccc(-c2csc3nc(C)n(N)c(=O)c23)cc1`, 3.11%; with `COc1ccc(C(=O)COC(=O)CNC(=O)C2CCCCC2)c(OC)c1`, -2.99%.
Take `COc1ccc(O)c(C(=O)CC(=O)c2ccc(F)cc2)c1`: the inhibition was -1.1%.
In the case of `COc1ccc(O)c(C(=O)CC(=O)c2ccccc2)c1` it was 0.06%.
With `COc1ccccc1CCNC(=O)Cc1cccs1` the figure was 4.99%.
With `Cc1cccc(N(CC(N)=O)S(C)(=O)=O)c1C` the figure was 9.11%; with `Cc1ccc2nc(NC(=O)C(NS(=O)(=O)c3cccc4nsnc34)C(C)C)sc2c1` (stereo not given), 11.5%.
Consider `COc1ccc(NC(=S)NCc2ccco2)c(OC)c1`, for which the inhibition was -0.51%.
As for `CCOc1ccc(CCNC(=O)CSc2cc(=O)n(C)c3cc(Cl)ccc23)cc1OCC`, the inhibition was -8.35%.
In the case of `COc1ccc(OC)c(N/C(C)=C/C(=O)c2ccc(C)o2)c1` it was -3.01%; in that of `COc1ccc(N/C=C\C(=O)c2ccc3c(c2)OCO3)cc1`, 77.1%; in that of `COc1ccc(C(=O)/C=C(\C)Nc2ccc3c(c2)OCO3)cc1`, 53.2%.
With `COC(=O)c1ccc(N/C=C\C(=O)c2ccc3c(c2)OCO3)cc1` the figure was 17.8%.
In the case of `CCOc1ccc(N/C(C)=C/C(=O)c2ccc3c(c2)OCCO3)cc1` it was 77.8%.
With `CC(=O)Nc1ccc(N/C=C/C(=O)c2ccc(C)o2)cc1`, the inhibition is 7.24%.
